PubChem BioAssay (NCI)
Values joined by “and” are separate entries in the source; they are usually repeats but may differ in a detail not shown here. Equal values may be shown once. About 83,000 compounds went through this panel and 20% of them were active in at least one assay; those are over-represented in the sample as a whole.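 The endpoint reported here, percent growth, reads 100 for growth as untreated, 0 for no net growth and -100 for all cells dead.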 A number with no mark means an inactive call. Active and inactive are the calls of the source.

Test system: NCI-H322M lung
Experiment: NCI-60 one-dose screen, 48 h (100 = growth as untreated, 0 = no growth, -100 = all killed)
Details: 0.0025 µM
Method: Growth inhibition of the NCI-H322M human Non-Small Cell Lung tumor cell line is measured as a screen for anti-cancer activity. Cells are grown in 96 well plates and exposed to the test compound for 48 hours. Compounds are tested at a single concentration, which is 10^-5 M for most compounds. The reported endpoint is percent growth (GI% or GIPRCNT), where numbers from 0 - 100% represent growth inhibition, and numbers from -100% - 0 represent cell death. For example, a value of 40 represents 60% growth inhibition. A value of 0 means no net growth occurred over the course of the experiment. A value of -40 indicates 40% of cells at the beginning of the experiment died by the end of the experiment. A value of -100 means all cells are dead at the end of the experiment.
NCI-60 Human Tumor Cell Lines Screen was performed using the standard one-dose NCI protocol, which is described in more detail at https://dtp.cancer.gov/discovery_development/nci-60/default.htm.
Compounds with GIPRCNT values below 10 were considered active. Activity score was based on GIPRCNT using the following formula: […]
Score is 0 for GIPRCNT values of 100 or above, 50 for GIPRCNT values of 0, and 100 for GIPRCNT values of -100.

Structure (SMILES) | growth [%]
COc1cccc2c1C(=O)c1c(O)c3c(c(O)c1C2=O)C[C@@](O)(C(=O)CO)C[C@@H]3OC1CC(N)C(O)C(C)O1 (stereo not given in full) | 86.8

Same assay, conditions: 1 µM

Structure (SMILES) | growth [%]
COc1cccc2c1C(=O)c1c(O)c3c(c(O)c1C2=O)C[C@@](O)(C(=O)CO)C[C@@H]3OC1CC(N)C(O)C(C)O1 (stereo not given in full) | 63.4

Same assay, conditions: 2.5 µM

Structure (SMILES) | growth [%]
COc1cccc2c1C(=O)c1c(O)c3c(c(O)c1C2=O)C[C@@](O)(C(=O)CO)C[C@@H]3OC1CC(N)C(O)C(C)O1 (stereo not given in full) | 101

Same assay, conditions: 10 µM

Structure (SMILES) | growth
COc1cccc2c1C(=O)c1c(O)c3c(c(O)c1C2=O)C[C@@](O)(C(=O)CO)C[C@@H]3OC1CC(N)C(O)C(C)O1 (stereo not given in full) | 13.9%
COC(=O)C1C(O)C(C)C(O)C(C)C=C(C)C2=C3C(=C(C)C(=O)c4c(O)c(c(C)c(OC(C)=O)c43)NC(=O)C(C)=C/C=C\C(C)C(O)C(C)C1O)OCO2 (stereo not given) | 140%
CC[N+](CC)=c1ccc2nc3c(cc(N)c4ccccc43)oc-2c1 | -46.5% (active)
CCCCCC(C)c1ccc(O)c(C)c1 (stereo not given) | 99.3%
Cc1nc(N=C(N)N)nc2ccc3ccccc3c12 | -3.99% (active)
CCO/C=C1\SC(=S)N(c2cccc(O)c2)C1=O | 95.8%
CS(=O)(=O)OC1CC(n2ccc(=O)[nH]c2=O)OC1COC(c1ccccc1)(c1ccccc1)c1ccccc1 (stereo not given) | 89.1%
O=[N+]([O-])C1=C(c2ccccc2)SC=C(c2ccccc2)S1 | 92.4%
NC1=C(Cl)C(=O)c2ccccc2C1=O | 98.6%
Cc1cc(O)c(C(C)C)cc1Cl | 96.9%
NNc1ccc2ccccc2c1 | 83% and 97.3%
OCC1OC(n2cnc3c(=S)nc[nH]c32)C(O)C1O (stereo not given) | 96.5% and 62.9%
CN(C)C(=S)SC(=S)N(C)C | 101% and 86%
CC(=O)OCC(OC(C)=O)C(OC(C)=O)C(OC(C)=O)C(OC(C)=O)C(/C=N/Nc1ccccc1)=N/Nc1ccccc1 (stereo not given) | 65%
Nc1c2ccccc2nc2ccccc12 | 12.1% and 36.8% and 31.9%
CCCC1CCC(=C2C(=O)CCC2=O)O1 (stereo not given) | 90.9% and 96.9%
N=S(c1ccccc1[N+](=O)[O-])c1ccccc1[N+](=O)[O-] | 93.4%
Nc1nc(=S)c2ncn(C3OC(CO)C(O)C3O)c2[nH]1 (stereo not given) | 128% and 64.3%

Structure (SMILES) | growth
COc1c(O)cc2oc3cc(O)c(CC=C(C)C)c(O)c3c(=O)c2c1CC=C(C)C | 83.6%
NC(=O)SCC(=O)NNc1ccccc1 | 94.8%
CCCCCCCCCCCCSC(=NC)NC | 52.8% and 95.6%
COc1ccc(CC(=O)c2ccc(O)cc2O)cc1 | 122%
CCC(C)(C)c1cc(O)c(C(C)(C)CC)cc1O | 45.6%
O=C(O)COc1ccc(OCC(=O)O)cc1 | 39.3%
O=c1ccn(C2CC(O)C(COC(c3ccccc3)(c3ccccc3)c3ccccc3)O2)c(=O)[nH]1 (stereo not given) | 87.5%
O=C1C=C(O)c2ccccc2C1=O.[Ag] | 99%
COC(=O)C1=COC(C)C2C[n+]3ccc4c([nH]c5ccccc54)c3CC12 (stereo not given) | 107% and 95.9%
Oc1ccc(N=Nc2ccccn2)c(O)c1 | 31.6%
O=C(/C=C/c1ccccn1)c1ccccc1 | 88.8%
O=C(Nc1ccc(C(=O)O)c(O)c1)c1ccccc1 | 100% and 97.7%
CCN(CC)c1ccc(NC(C(=O)c2ccccc2)c2ccccc2)cc1 (stereo not given) | 82.9%
Nc1ccc2cc3ccc(N)cc3nc2c1 | -7.06% (active)
CSC1SCC2C(=O)N(C)C(C(C)C)C(=O)OCC(NC(=O)c3cnc4ccccc4n3)C(=O)NC(C)C(=O)N(C)C1C(=O)N(C)C(C(C)C)C(=O)OCC(NC(=O)c1cnc3ccccc3n1)C(=O)NC(C)C(=O)N2C (stereo not given) | 9.51% (active)
NNc1c2ccccc2nc2ccccc12 | 75.9%
CCN1/C(=C/C=C/C=C/c2sc3ccccc3[n+]2CC)Sc2ccccc21 | 5.13% (active)
CO[C@H](C(=O)[C@@H](O)[C@@H](C)O)[C@@H]1Cc2cc3cc(OC4CC(OC5CC(O)C(O)C(C)O5)C(O)C(C)O4)c(C)c(O)c3c(O)c2C(=O)[C@H]1OC1CC(OC2CC(OC3CC(C)(O)C(O)C(C)O3)C(O)C(C)O2)C(O)C(C)O1 (stereo not given in full) | 5.87% (active)

Same assay, conditions: 100 µM

Structure (SMILES) | growth [%]
O=c1ccn(C2CC(O)C(COC(c3ccccc3)(c3ccccc3)c3ccccc3)O2)c(=O)[nH]1 (stereo not given) | 68.8
